Source: PubChem (The Scripps Research Institute Molecular Screening Center)
TbREL1 inh: TbREL1 inhibition, primary screen | P86926 | TbREL1 RNA ligation, FRET fluorescence | inhibition, % at 9.66 µM | 89,000 compounds, 0.49% hits | AID 1117264;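 active = inhibition above the mean inhibition across all screened compounds plus 3 SD, cut at about 11% in these data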;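 also: 0% = plate median of test wells and 100% = NSC42067 control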
Target sequence (P86926 whole entry, looked up): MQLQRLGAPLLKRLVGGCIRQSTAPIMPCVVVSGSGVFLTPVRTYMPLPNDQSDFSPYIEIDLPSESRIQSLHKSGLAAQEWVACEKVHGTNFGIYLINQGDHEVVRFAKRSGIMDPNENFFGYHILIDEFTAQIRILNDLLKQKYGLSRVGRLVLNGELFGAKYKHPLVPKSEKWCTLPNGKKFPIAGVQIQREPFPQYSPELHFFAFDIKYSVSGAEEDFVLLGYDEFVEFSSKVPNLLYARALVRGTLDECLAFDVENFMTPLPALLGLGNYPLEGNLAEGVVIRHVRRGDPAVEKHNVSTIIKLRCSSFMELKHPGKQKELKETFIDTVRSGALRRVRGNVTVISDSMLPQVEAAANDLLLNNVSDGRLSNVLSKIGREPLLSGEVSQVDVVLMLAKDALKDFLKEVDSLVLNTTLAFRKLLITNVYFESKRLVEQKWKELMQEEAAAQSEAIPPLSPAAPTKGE
TbREL1 confirm: TbREL1 inhibition, confirmation | shares compounds with TbREL1 inh | TbREL1 RNA ligation, FRET fluorescence | inhibition, % at 9.66 µM | 390 compounds, 37% hits;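 active = mean inhibition across replicates above a set limit taken from the earlier primary screen, cut at about 11% in these data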;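 also: 0% = REL1 with substrate and DMSO and 100% = REL1 plus control inhibitor NSC42067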
* = called active by the depositor. This is one part of a sample in which hits are shown more often than they occur.

SMILES | TbREL1 inh | others
O=C(Cc1ccccc1)NCCN1CCCC1 | -0.5
O=C(NCc1ccc(Cl)c(Cl)c1)O[C@H]1CC[C@@]23CCCN2C(=O)CCC[C@H]3C1 | -0.5
O=C1C(Cc2ccccc2)S/C(=N/N=C/c2ccco2)N1c1ccccc1 (centres undefined) | -3.5
CCC(=O)Nc1ccc2c(c1)C(=O)c1ccccc1C2=O | 13.9* | TbREL1 confirm=2.4
O=C(Cn1cnc2c(OCc3ccccc3)ncnc21)NCCN1CCOCC1 | 0.2
Nc1ccc2cc3ccc(N)cc3nc2c1 | 30.6* | TbREL1 confirm=-37.9
Cc1cc(N2CCN(CCO)CC2)n2nc(C)nc2n1 | 1.9
CC(C)C[C@H](NC(=O)c1[nH]cnc1C(=O)N[C@@H](Cc1ccccc1)C(=O)OCc1ccccc1)C(=O)OCc1ccccc1 | -0.5
CC(C)Cc1ccc(C(C)C(N)=NCCc2ccccc2)cc1 (centres undefined) | 12.4* | TbREL1 confirm=12.5*
COc1cc(/C=N/NC(=O)c2cc(-c3ccco3)nc3ccccc23)cc(OC)c1O | -2.9
COC(=O)[C@@H](Cc1ccccc1)NC(=O)[C@H]1O[C@@H](n2cnc3c(=O)[nH]c(N)nc32)[C@H](O)[C@@H]1O | -4.6
Cc1ccc(C=Nn2c(-c3n[nH]c4c3CCC4)n[nH]c2=S)o1 | -1.5
Cc1cc(C)c2sc(N(CCN(C)C)C(=O)c3c(F)cccc3F)nc2c1 | 1.8
COc1ccc(Cn2cc(CN3CC(N4CCN(Cc5ccccc5F)CC4)CS3(=O)=O)nn2)cc1 (centres undefined) | -3.9
CN(C)CCN(C(=O)c1ccc2c(c1)CCCC2)c1nc2c(F)cccc2s1 | 1.8
CN(C)CCCNc1ncnc2oc(-c3ccccc3)c(-c3ccccc3)c12 | 11.7* | TbREL1 confirm=5.7
CCCC/C=C1/[C@@H](C(C)C)N(Cc2ccc3c(c2)OCO3)C2=N[C@H](c3ccccc3)CC(=O)N21 | -4.4
O=C(Nc1ccc(F)cc1)OCc1cn(Cc2cccc(F)c2F)nn1 | -0.7
Cc1n[nH]c(=S)n(NC(=O)/C=C/C(=O)Nn2c(=S)[nH]nc(C)c2=O)c1=O | 20.2* | TbREL1 confirm=15.4*
CCN(Cc1ccccc1)S(=O)(=O)c1ccc(C(=O)N(CCCN(C)C)c2nc3cc(C)cc(C)c3s2)cc1 | 14.8* | TbREL1 confirm=6.5
O=C(Nc1cccc(Cl)c1)NC1CCCCC1 | 6.1
O=Cc1ccc(-c2cccc(C(=O)O)c2)o1 | 1.4
Cc1cccc(C)c1NC(=O)C1CCN(c2ncccn2)CC1 | 0.4
Oc1ccc(-c2cn3c(n2)SCC3)cc1 | -3.5
CC(=O)N[C@@H](C)CCc1ccc(Oc2ccc(OC(C)C)nc2)cc1 | -5.6
SMILES | TbREL1 inh | others
COc1ccc(C(C)(O)c2nc(-c3cccc(C(C)C)c3)cs2)cc1 (centres undefined) | 0.5
Cc1ccc(-n2c(SCc3nc4ccccc4[nH]3)nnc2-c2ccccn2)cc1 | -0.1
CCN=C1NC(c2ccc(C(F)(F)F)cc2)C(C(=O)OC)=C(C)N1Cc1cccc(C(F)(F)F)c1 (centres undefined) | 7.2
c1ccc(-c2csc(=Nc3cccnc3)n2CC2CCCO2)cc1 (centres undefined) | 0.3
C[C@@H]1CCN(C2CC2)S(=O)(=O)c2ccc(N3CCC[C@@H]3CO)cc2O1 | -1.6
Cc1nc(CNC(=O)C2CCC(=O)N(Cc3cccc(F)c3)C2)sc1C (centres undefined) | 0.9
CSCCC(NC(=O)COc1ccccc1)C(=O)OCC(=O)c1ccccc1 (centres undefined) | -3.1
Cc1ccc(CN2CCCCC(NC(=O)c3ccc(-c4ccccc4)cc3)C2=O)cc1 (centres undefined) | 1.3
CSc1nnc(SCC(=O)N(C)c2c(N)n(Cc3ccccc3)c(=O)[nH]c2=O)s1 | 6.5
CCC(=O)NC1=C(NC(C)c2ccccc2)C(=O)c2ccccc2C1=O (centres undefined) | 0.1
Cc1c(C(O)(c2ccccc2)c2ccccc2)[n+]2ccccc2n1C | -3.6
CCNC(=O)C1CCCN(C(=O)c2ccc(OC)c(OC)c2)CC1 (centres undefined) | 2.6
C/C=C(/C)C(=O)Nc1cccc(C2=NOC3(C2)C[C@H](C(N)=O)N(C(=O)c2ccccc2)C3)c1 (some centres undefined) | -2.2
O=C1NC[C@H](Cc2ccccc2)N(C[C@@H]2CCCN2C[C@H](Cc2ccccc2)N2C[C@H](Cc3ccccc3)N(CCc3ccccc3)C(=O)C2=O)C1=O | 1.6
COc1ccccc1NCc1nc2ccccc2n1C | -5.2
O=C(CCN1CCCCCC1)Nc1cccc(Cl)c1 | 1.6
NC(N)=N/N=C/c1ccc(OCc2ccccc2)c(OCc2ccccc2)c1 | 11.7* | TbREL1 confirm=10.4
CN(C)CCCN(C(=O)c1ccc(S(=O)(=O)N(C)C2CCCCC2)cc1)c1nc2ccc(Br)cc2s1 | 16.0* | TbREL1 confirm=8.2
O=C(CSc1nc2ccccc2[nH]1)NN=Cc1ccccc1C(=O)O | 4.7
c1ccc(-c2cccc(CNc3nc(-c4ccccn4)nnc3-c3ccccc3)c2)cc1 | 5.0
c1ccc(-c2ccccc2OCCOCCN2CCCCC2)cc1 | 2.6
CCOc1cccc2sc(N(CCCN(C)C)C(=O)c3ccc(S(=O)(=O)N4CCCCCC4)cc3)nc12 | 15.4* | TbREL1 confirm=7.7
O=C1C[C@@H](C(=O)Nc2ccc(Cl)cc2)[C@@H](c2ccccc2)O1 | -1.9
COCCNc1nc(NCc2cccs2)nc2ccsc12 | 0.7
O=C(Cn1c(=O)oc2ccccc21)c1ccccc1 | 2.2
SMILES | TbREL1 inh | others
O=C(O)CCCNC(=O)Cc1ccccc1 | 16.9* | TbREL1 confirm=-0.5
CC(C)CC(=O)NN1CCCCC1 | 1.2
O=c1c([N+](=O)[O-])c(Cl)c2ccccc2n1Cc1ccccc1 | 17.4* | TbREL1 confirm=1.0
CN(C)CCCN(C(=O)c1ccc(S(=O)(=O)N2CCCC2)cc1)c1nc2ccc(Br)cc2s1 | 9.9
COC(=O)c1ccc(N2C(=O)CC(SCC(=O)Nc3ccc(OC)cc3)C2=O)cc1 (centres undefined) | 13.1* | TbREL1 confirm=3.3
CCCc1nc2c(=O)n(C)c(=O)nc-2n(C)n1 | 61.4* | TbREL1 confirm=85.6*
Cc1cc(NS(=O)(=O)c2ccc(NC(=O)CSc3nnc(-c4ccc(Cl)cc4)n3Cc3ccco3)cc2)nc(C)n1 | -1.9
CNC(=O)C[C@@H]1CC[C@@H]2[C@H](COc3ccc(NC(=O)c4cccc(F)c4)cc3C(=O)N2C)O1 | 0.9
Cc1[nH]c2ccccc2c1C(=O)COC(=O)Cn1c(C)nc2ccccc21 | 1.1
COCCN=C1N[C@@H](c2cccc(C(F)(F)F)c2)C(C(=O)OC)=C(C)N1Cc1ccccc1 | 14.2* | TbREL1 confirm=17.8*
CCCOc1ccc(N)cc1N | 12.0* | TbREL1 confirm=5.7
Cc1ccc(-n2c(SCC(=O)Nc3ccccc3-c3ccccc3)nnc2-c2cccs2)cc1 | -0.6
Clc1nssc1=Nc1ccc(Br)cc1 | -0.7
O=c1c(-c2ccc(O)cc2)coc2cc(OC3OC(CO)C(O)C(O)C3O)cc(O)c12 (centres undefined) | 0.0
COC(=O)c1ccc(N2C(=O)CC(Sc3n[nH]c(C)n3)C2=O)cc1 (centres undefined) | 3.2
COc1ccc(C[C@@H]2CN3C(=NC[C@@H]3C)N2C[C@H](C)NC(=O)CCC2CCCCC2)cc1 | 6.1
CCCCCn1nnnc1C1(C)CN(S(C)(=O)=O)CC(=O)N1Cc1ccco1 (centres undefined) | -1.6
